Results published in PubChem BioAssay AID1851 (National Center for Advancing Translational Sciences (NCATS), 2009).
Values joined by “and” are separate entries in the source; they are usually repeats but may differ in a detail not shown here. Equal values may be shown once. The campaign covered roughly 16,000 compounds. About 4,000 (25%) were called active. Roughly 26% stayed inconclusive and do not appear here. Calls follow the shape of the dose curve; as a rule, active = well fitted curve in the direction sought with a large enough effect; inconclusive = small, poorly fitted or top-dose-only effect, or effect the other way; inactive = no such curve, though single readings can be large or run the other way. A selection follows. More than one record can exist for a structure, and the calls need not agree.
% is scaled to controls: 0 for no effect and ±100 for the full control effect.

The compounds below were run against Cytochrome P450 2C9 (Homo sapiens) (UniProt P11712) (assay: Cytochrome panel assay with activity outcomes). Details: recombinant CYP, pro-luciferin dealkylation, luminescence, p450-cyp2c9; series mostly up to 57.1 µM.
Cytochrome P450 2C9 (Homo sapiens), sequence (P11712 whole entry, looked up): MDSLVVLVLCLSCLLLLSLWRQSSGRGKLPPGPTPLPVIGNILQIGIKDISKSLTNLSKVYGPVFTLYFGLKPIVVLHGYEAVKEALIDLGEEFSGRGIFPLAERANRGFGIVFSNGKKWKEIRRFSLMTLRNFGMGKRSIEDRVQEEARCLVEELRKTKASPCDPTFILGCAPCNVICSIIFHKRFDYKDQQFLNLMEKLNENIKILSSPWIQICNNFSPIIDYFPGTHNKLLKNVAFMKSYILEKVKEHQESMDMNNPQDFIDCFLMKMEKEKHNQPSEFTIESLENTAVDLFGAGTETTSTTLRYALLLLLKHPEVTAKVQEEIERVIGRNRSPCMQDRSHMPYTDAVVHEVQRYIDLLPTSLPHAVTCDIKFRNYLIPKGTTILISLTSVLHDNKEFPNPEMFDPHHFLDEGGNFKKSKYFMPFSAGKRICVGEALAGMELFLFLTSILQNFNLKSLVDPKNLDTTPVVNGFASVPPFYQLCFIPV
`CCNc1ncc2nc(-c3cccc(C#N)c3)c(=O)n(C)c2n1` was tested, and the AC50 was “inactive”.
`Cc1noc(C)c1-c1nccc(NCCN2CCOCC2)n1` was tested, and the activity, negative = inhibition was 3.29% [at 2.29 µM] (inactive).
For `COc1ccccc1-c1nccc(-n2ccnc2)n1`, the activity, negative = inhibition was 6.88% [at 2.29 µM] (inactive).
For `C=CCCC(=O)Nc1nc(C)c(-c2csc(Nc3ccc(Cl)cc3)n2)s1`, the AC50 was 10 µM (active).
With `C[C@@H]1O[C@H](O[C@@H]2[C@@H](Oc3cc(O)c4c(c3)O[C@H](c3ccc(O)cc3)CC4=O)O[C@@H](CO)[C@@H](O)[C@H]2O)[C@@H](O)[C@H](O)[C@@H]1O` the AC50 was “inactive”.
`N[C@@H](CSS(=O)(=O)O)C(=O)O` was tested, and the AC50 was 12.6 µM (active).
`FC(F)Sc1ccc(N=C2NN=C(c3ccc4c(c3)OCCO4)CS2)cc1` was tested, and the AC50 was 22.4 µM (active).
With `CC(C)(C)c1cc(/C=C(\C#N)C(N)=S)cc(C(C)(C)C)c1O` the AC50 was 0.1 µM (active).
With `Cc1ccc(NC(=O)CN(C)C(=O)CSc2n[nH]c(N)n2)cc1` the AC50 was “inactive”.
With `CC(C)Nc1cc(C(F)(F)F)nc(-c2ccccn2)n1` the AC50 was “inactive”.
In the case of `Cc1ccc(NC(=O)NNC(=O)C2CC(c3cccnc3)=NO2)cc1` (stereo not given), the AC50 is reported as “inactive”.
`Oc1cc(O)c2c(c1)O[C@H](c1ccc(O)c(O)c1)[C@H](O)C2` was tested, and the AC50 was “inactive”.
For `Clc1cccc(Cl)c1NC1=NCCN1`, the AC50 was “inactive and 7.94 µM (active)”.
In the case of `CS(=O)(=O)N1CCN(c2ccc([N+](=O)[O-])c(NCc3ccccc3)c2)CC1`, the AC50 is reported as 12.6 µM (active).
With `NS(=O)(=O)c1cc2c(cc1C(F)(F)F)N[C@H](Cc1ccccc1)NS2(=O)=O` the activity, negative = inhibition was -8.84% [at 25.6 µM] (inactive).
For `COc1ccc(O[C@H]2C=C[C@@H](c3ccccc3)O[C@@H]2CO/N=C(\C)CCN2CCc3nc(-c4ccccc4)c(-c4ccccc4)cc3C2)cc1`, the activity, negative = inhibition was -13.6% [at 11.4 µM] (inactive).
With `CCOC(=O)c1ccc(N/C=C/C(=O)c2ccc(OC)cc2)cc1` the AC50 was “inactive”.
`Cn1cc(-c2nc3cnc(N4CCNCC4)nc3n(Cc3ccc(F)cc3)c2=O)c2ccccc21` was tested, and the AC50 was 10 µM (active).
For `C[C@@H](c1ccccc1)N1C(=O)[C@H]2[C@H]3[C@H](O)[C@H](O)C/C(=N/OC[C@@H](O)COCc4ccco4)[C@@H]3CC[C@@H]2C1=O`, the activity, negative = inhibition was 2.8% [at 11.4 µM] (inactive).
With `NCCCCCCCCCCN` the AC50 was “inactive”.
In the case of `Cc1c(C)c2c(c(C)c1O)CC[C@@](C)(C(=O)O)O2`, the AC50 is reported as “inactive”.
In the case of `O=C(Nc1ccc(F)cc1)c1ccc(-n2ccnc2)nc1`, the AC50 is reported as 0.178 µM (active).
In the case of `C#C[C@@]1(O)CC[C@@H]2[C@@H]3CCC4=CC(=O)CC[C@@H]4[C@H]3CC[C@]21CC`, the AC50 is reported as “inactive”.
In the case of `Fc1ccc(SCCc2ccncc2)cc1`, the AC50 is reported as 2 µM (active).
`CCN(CC)CCOC(=O)C1(c2ccc([N+](=O)[O-])cc2)CCCC1` was tested, and the AC50 was “inactive”.
For `CC(C)NC1(C(N)=O)CCN(Cc2ccccc2)CC1`, the activity, negative = inhibition was -5.53% [at 11.4 µM] (inactive).
In the case of `CC(C)(C)NC[C@H](O)COc1cccc2c1CCCC2=O`, the AC50 is reported as “inactive”.
With `O=c1cnc2cnc(Nc3ccccc3)nc2n1C[C@H]1CCCO1` the AC50 was “inactive”.
In the case of `Clc1ccc(C(c2nnnn2C2CCCC2)N2CCN(Cc3ccncc3)CC2)cc1` (stereo not given), the AC50 is reported as 1.12 µM (active).
With `c1ccc(-c2nc(NCc3cccnc3)c3ccccc3n2)cc1` the AC50 was 3.55 µM (active).
`CN1CCN(c2ncc3ncc(=O)n(Cc4ccc(F)cc4)c3n2)CC1` was tested, and the AC50 was “inactive”.
With `COc1ccc(C(=O)NC(C)c2cc(OC)c(OC)cc2Br)cc1` (stereo not given) the AC50 was 12.6 µM (active).
In the case of `S=C1NCN2CCN(CC2)CNC(=S)C(=S)NCN2CCN(CC2)CNC1=S`, the activity, negative = inhibition is reported as -2.75% [at 11.4 µM] (inactive).
In the case of `CNc1ccnc(-c2ccccc2C(F)(F)F)n1`, the activity, negative = inhibition is reported as 1.23% [at 2.29 µM] (inactive).
In the case of `CCNc1nc(NCC)nc(ON=C(C)C)n1`, the AC50 is reported as “inactive”.
In the case of `NCCCNCCCCNCCCN`, the AC50 is reported as “inactive”.
With `CC1(C)O[C@H]2[C@@H](c3[nH]nc4c(=O)[nH]c(=O)[nH]c34)OC[C@H]2O1` the activity, negative = inhibition was 5.4% [at 11.4 µM] (inactive).
In the case of `CCCc1ccc(C2C3=C(CC(C)(C)CC3=O)NC3=C2C(=O)c2ccccc23)cc1` (stereo not given), the AC50 is reported as 7.94 µM (active).
With `O=C(Nc1cccc(F)c1)N1CCCC2(CCN(C(=O)c3ccncc3)CC2)C1` the AC50 was 0.0794 µM (active).
For `CN(C)C(=O)c1ccc(-c2cc(NCc3cccnc3)ncn2)cc1`, the activity, negative = inhibition was 17.1% [at 2.29 µM] (inactive).
In the case of `Clc1ccc(Cn2c(-c3cccnc3Cl)nc3ccccc32)c(Cl)c1`, the AC50 is reported as 5.62 µM (active).
`Cc1cn(CC[C@H](N)C(=O)O)c(=O)[nH]c1=O` was tested, and the activity, negative = inhibition was 23.1% [at 11.4 µM] (inactive).
For `CC(C)C(CCNC(=O)CC(Cc1ccccc1)c1ccco1)c1ccco1` (stereo not given), the AC50 was 2.82 µM (active).
`N=C(N)SCCc1ccncc1` was tested, and the activity, negative = inhibition was 6.27% [at 11.4 µM] (inactive).
For `CN[C@@H]1[C@H](O[C@@H]2O[C@H](CO)[C@@H](N)[C@H](O)[C@@H]2O)O[C@H]2C[C@@H](N)[C@@H](O[C@H]3[C@@H](O)[C@H](O)[C@H](N)C[C@@H]3N)O[C@H]2[C@H]1O`, the AC50 was “inactive”.
